Common to all, as to assay: BK channel mutant inhibitors and activators – cell-based, U2OS BacMam, thallium flux, beta subunits, selectivity assay, profiling panel (AID 1259406);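 also: initial slope of Thallos dye fluorescence rise after thallium is added; log ratio against the mean of 0.3% DMSO vehicle wells on the same plate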
One test concerns F380Y. The note with it: U2OS BacMam BK variants, at 30 µM.
In the next test the test system is F380Y/beta1. As to conditions: U2OS BacMam BK variants, at 30 µM.
The next test concerns F380Y/beta2Delta. The note with it: U2OS BacMam BK variants, at 30 µM.
Another test relates to F380Y/beta4. The note with it: U2OS BacMam BK variants, at 30 µM.
For test [1], the target named is Calcium-activated potassium channel subunit alpha-1 (Homo sapiens) + Leucine-rich repeat-containing protein 26 (Homo sapiens) (UniProt Q12791+Q2I0M4). As to conditions: U2OS BacMam BK variants, F380Y/Slo1WT/gamma1, at 30 µM.
The test system of the next test is R275C. As to conditions: U2OS BacMam BK variants, at 30 µM.
Another test has as its system R275C/beta1. As to conditions: U2OS BacMam BK variants, at 30 µM.
The test system of a further test is R275C/beta2Delta. The note with it: U2OS BacMam BK variants, at 30 µM.
Another test deals with R275C/beta4. The note with it: U2OS BacMam BK variants, at 30 µM.
The next test has as its system R275C/Slo1WT/beta2. The note with it: U2OS BacMam BK variants, at 30 µM.

Unmarked numbers belong to inactive results. The source made the active and inactive calls.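 The calls were made as follows: active = thallium flux through the channel raised or lowered by more than 3 SD from vehicle-only wells, actives on both sides; inactive = the rest.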

Sequence of Calcium-activated potassium channel subunit alpha-1 (Homo sapiens) + Leucine-rich repeat-containing protein 26 (Homo sapiens) (Q2I0M4 whole entry, looked up, one chain of several): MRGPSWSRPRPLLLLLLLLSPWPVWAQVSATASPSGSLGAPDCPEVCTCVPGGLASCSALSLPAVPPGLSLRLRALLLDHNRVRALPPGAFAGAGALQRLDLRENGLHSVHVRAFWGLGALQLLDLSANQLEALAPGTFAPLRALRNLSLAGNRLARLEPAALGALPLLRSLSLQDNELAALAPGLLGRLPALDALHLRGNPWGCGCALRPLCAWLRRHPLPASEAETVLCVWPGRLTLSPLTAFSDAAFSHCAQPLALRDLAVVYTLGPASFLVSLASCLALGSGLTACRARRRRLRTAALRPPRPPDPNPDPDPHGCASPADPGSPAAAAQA

In the case of `O=C1C(=Cc2cc(-c3ccccc3)c(C(F)(F)F)s2)CSc2ccc(Cl)cc21`, the log fold change Tl+ flux in the test with F380Y was 0.00549; with F380Y/beta1 it was 0.0168; with F380Y/beta2Delta it was 0.0287; in the test on F380Y/beta4, -0.022; in [1], -0.0261; with R275C, -0.00201. For the same compound, the log fold change Tl+ flux in the test on R275C/beta1 is -0.0099; with R275C/beta2Delta, -0.0048; in the test on R275C/beta4, 0.0191; in the test with R275C/Slo1WT/beta2, 0.0572.
With `O=C(Cn1nnc(N2CCCC2)n1)NN=Cc1ccc(Cl)cc1`, the log fold change Tl+ flux in the test with F380Y is -0.0338; in the test on F380Y/beta1 it was -0.0165; with F380Y/beta2Delta it was -0.0415; with F380Y/beta4 it was 0.0509; in test [1], -0.0411; with R275C, 0.0738. Besides, the log fold change Tl+ flux in the test on R275C/beta1 was 0.012; in the test with R275C/beta2Delta, -0.0395; in the test with R275C/beta4, 0.0185; in the test with R275C/Slo1WT/beta2, -0.00152.
Regarding `N#Cc1cc(-c2ccccc2)oc1NC(=O)c1cccs1`, the log fold change Tl+ flux in the test with F380Y is -0.0586; in the test on F380Y/beta1 it was 0.0261; in the test with F380Y/beta2Delta, 0.0131; in the test with F380Y/beta4, 0.0109; in test [1], 0.0363; in the test on R275C, 0.00241. The log fold change Tl+ flux with R275C/beta1 was -0.0262; in the test with R275C/beta2Delta, 0.0138; in the test on R275C/beta4 it was -0.00555; with R275C/Slo1WT/beta2, 0.0278.
In the case of `Cc1c(O)nc2ccccn2c1=O`, the log fold change Tl+ flux with F380Y was 0.0365; in the test on F380Y/beta1, -0.00065; in the test with F380Y/beta2Delta, 0.0329; in the test with F380Y/beta4 it was 0.00904; in test [1], 0.0423; in the test on R275C, -0.0111. In addition, the log fold change Tl+ flux is 0.0248 in the test on R275C/beta1, 0.00886 in the test on R275C/beta2Delta, 0.0309 with R275C/beta4 and 0.0209 in the test on R275C/Slo1WT/beta2.
As to `COc1cc(NC(=S)Nc2cccc(C)n2)c(OC)cc1Cl`, the log fold change Tl+ flux was 0.00134 with F380Y; -0.00183 in the test with F380Y/beta1; 0.043 in the test with F380Y/beta2Delta; 0.0519 in the test on F380Y/beta4; -0.00641 in [1]; 0.00398 with R275C. The log fold change Tl+ flux was -0.033 with R275C/beta1, 0.0321 in the test with R275C/beta2Delta, -0.0698 in the test with R275C/beta4 and -0.00284 in the test on R275C/Slo1WT/beta2.
Consider `O=C(Nc1ccc(OC(F)(F)F)cc1)OC1CN(C(c2ccccc2)c2ccccc2)C1`, for which the log fold change Tl+ flux in the test with F380Y was -0.0399; in the test with F380Y/beta1 it was -0.0331; with F380Y/beta2Delta, -0.0434; in the test with F380Y/beta4, -0.154 (active); in test [1], -0.134 (active); in the test on R275C, -0.0449. Besides, the log fold change Tl+ flux in the test with R275C/beta1 is 0.0012; in the test on R275C/beta2Delta, -0.0123; with R275C/beta4, 0.0956 (active); in the test with R275C/Slo1WT/beta2, -0.0244.
For `NC(=O)CN1C(=O)C(=Cc2ccco2)N=C1c1ccccc1`, the log fold change Tl+ flux in the test with F380Y is -0.0123; with F380Y/beta1, -0.0266; in the test on F380Y/beta2Delta it was -0.0599; in the test with F380Y/beta4, -0.0551; in [1], -0.015; in the test with R275C it was -0.000262. Moreover, the log fold change Tl+ flux in the test with R275C/beta1 is 0.031; with R275C/beta2Delta, -0.0538; with R275C/beta4, 0.0139; in the test with R275C/Slo1WT/beta2, -0.0206.
Turning to `Cc1ccc(S(=O)(=O)N2Cc3ccccc3C(C)CC23CCCCC3)cc1` (stereo not given), the log fold change Tl+ flux with F380Y was -0.0732; in the test with F380Y/beta1, -0.033; in the test with F380Y/beta2Delta, -0.0539; in the test on F380Y/beta4 it was -0.175 (active); in test [1], -0.0898; in the test on R275C it was -0.0799 (active). Moreover, the log fold change Tl+ flux was -0.119 (active) in the test on R275C/beta1, -0.0411 in the test on R275C/beta2Delta, -0.0534 in the test with R275C/beta4 and 0.009 with R275C/Slo1WT/beta2.
In the case of `Cc1ccc(S(C)(=O)=NC(=O)c2ccc(-c3cc(C(F)(F)F)nn3C)s2)cc1` (stereo not given), the log fold change Tl+ flux in the test on F380Y was -0.000678; in the test on F380Y/beta1, 0.0247; in the test on F380Y/beta2Delta, -0.011; in the test on F380Y/beta4, 0.0284; in test [1], 0.0389; in the test with R275C it was -0.0362. In addition, the log fold change Tl+ flux in the test with R275C/beta1 was 0.013; in the test with R275C/beta2Delta, 0.015; in the test with R275C/beta4 it was 0.00574; with R275C/Slo1WT/beta2, 0.0204.
As for `CC(C)=CC(C)=NNc1c([N+](=O)[O-])cc(C(F)(F)F)cc1[N+](=O)[O-]`, the log fold change Tl+ flux with F380Y was 0.0422; in the test with F380Y/beta1, 0.0383; with F380Y/beta2Delta, 0.0202; with F380Y/beta4, 0.0221; in test [1] it was -0.0328; with R275C it was 0.043. Further, the log fold change Tl+ flux in the test with R275C/beta1 is -0.0463; in the test on R275C/beta2Delta, -0.0753; in the test with R275C/beta4, -0.00952; in the test with R275C/Slo1WT/beta2 it was 0.0191.
As for `CC(=O)Nc1ccc(OCC(=O)N2CCN(c3ncc(C(F)(F)F)cc3Cl)CC2)cc1`, the log fold change Tl+ flux in the test with F380Y is 0.046; in the test with F380Y/beta1, 0.0214; with F380Y/beta2Delta, 0.00987; in the test with F380Y/beta4, 0.125 (active); in test [1] it was 0.039; in the test with R275C, 0.0368. The log fold change Tl+ flux with R275C/beta1 was 0.00256; in the test on R275C/beta2Delta, 0.0353; with R275C/beta4, 0.0246; with R275C/Slo1WT/beta2 it was 0.0473.
`Cc1cc2c(cc1C)CSC(c1ccco1)SC2`: the log fold change Tl+ flux with F380Y was -0.0256; in the test on F380Y/beta1 it was 0.0185; with F380Y/beta2Delta, 0.0283; with F380Y/beta4 it was -0.0391; in test [1], 0.00632; in the test on R275C, -0.00435. For the same compound, the log fold change Tl+ flux in the test with R275C/beta1 is 0.035; with R275C/beta2Delta, 0.055; in the test on R275C/beta4, 0.0187; in the test with R275C/Slo1WT/beta2 it was -0.0173.
For `N#CC(=Cc1cccs1)C(N)=O`, the log fold change Tl+ flux with F380Y was 0.0135; with F380Y/beta1, 0.00229; in the test on F380Y/beta2Delta, 0.0332; in the test with F380Y/beta4, -0.0391; in test [1], -0.00699; in the test on R275C it was 0.00755. The log fold change Tl+ flux is -0.00113 with R275C/beta1, 0.0185 in the test with R275C/beta2Delta, 0.00837 in the test with R275C/beta4 and -0.0032 in the test on R275C/Slo1WT/beta2.

The record behind these values is PubChem BioAssay.
